Out of some 330,000 compounds screened, about 1,900 (0.58%) were called active. Not shown: some 4% with an inconclusive outcome. No stated cut-off is given here; in the data, inconclusive means inhibition above about 70% without an active follow-up result; inactive means below that. These entries were drawn from the full list. Entries with a potency or affinity are not part of this list.
Experiment: M. tuberculosis growth inhibition, HTS (AID 449762);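 further: bacterial growth assessed after seven days of incubation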
Conditions: M. tuberculosis H37Rv growth inhibition, 7H9 media; at 25 µM; active compounds read high

Row | Structure (SMILES) | inhibition
1 | CCCNC(=O)c1ccccc1NC(=O)Nc1ccccc1C | -3.01% (inactive)
2 | COc1ccc2cc1Oc1ccc(cc1)CC1c3c(cc(OC)c4c3Oc3cc5c(cc3O4)CCNC5C2)CCN1C (stereo not drawn) | 2.26% (inactive)
3 | COc1ccc2cc1Oc1ccc(cc1)C[C@H]1c3cc(c(OC)cc3CCN1C)Oc1c(OC)c(OC)cc3c1[C@H](C2)N(C)CC3 | -2.74% (inactive)
4 | COc1ccc(NC(=O)C2CCCO2)cc1Cl (stereo not drawn) | 55.9% (inactive)
5 | COc1cc(C(=O)NCCOc2ccc(Cl)cc2)ccc1OCc1c(C)noc1C | -3.72% (inactive)
6 | CCCC(=O)Nc1ccc2c(c1)nc(CN1CCCC1)n2C | -1.98% (inactive)
7 | Cc1cc(C)n2nc(C(=O)OC(C)C(=O)c3ccccc3)nc2n1 (stereo not drawn) | 7.53% (inactive)
8 | O=C(NCCCn1ccnc1)c1cc(-c2cccnc2)nc2ccc(Br)cc12 | 4.38% (inactive)
9 | Cc1ccc(-c2cc(C(=O)NCCCn3ccnc3)c3cc(Br)ccc3n2)o1 | 4.01% (inactive)
10 | COc1ccc(OCC(O)Cn2c(N)nc3c2c(=O)[nH]c(=O)n3C)cc1 (stereo not drawn) | -6.1% (inactive)
11 | CC1CCc2sc(-c3n[nH]c(=S)o3)cc2C1 (stereo not drawn) | 4.83% (inactive)
12 | Cc1cc(C(=O)Nc2sc3c(c2C#N)CCC(C(C)(C)C)C3)no1 (stereo not drawn) | -1.37% (inactive)
13 | Cc1[nH]c(C(=O)N/N=C/c2ccc(C(=O)O)cc2)c(C)c1C(=O)N/N=C/c1ccc(C(=O)O)cc1 | 2.47% (inactive)
14 | CCOC(=O)N1c2ccccc2Sc2ccccc21 | 10.8% (inactive)
15 | N/C(=N\OC(=O)N1c2ccccc2Sc2ccccc21)c1ccc(Br)cc1 | -4.44% (inactive)
16 | O=C(O)C(Cc1cnc[nH]1)NS(=O)(=O)c1ccc(Cl)cc1 (stereo not drawn) | 0.91% (inactive)
17 | CN1CCN(C(=S)c2ccc(N(C)C)cc2)CC1 | -4.96% (inactive)
18 | O=[N+]([O-])c1cccc(/C=N/Nc2nccnc2Cl)c1 | -0.09% (inactive)
19 | COc1ccc(CN2CCC(N3CC(C)OC(C)C3)CC2)c(OC)c1 (stereo not drawn) | 1.06% (inactive)
20 | COc1cc(-c2ccc3oc(-c4ccsc4)c(C#CC4(O)CCCCC4)c3c2)cc(OC)c1OC | 51.2% (inactive)
21 | CCn1nnc2c(=O)oc3ccccc3c21 | 28.6% (inactive)
22 | CC(C)n1nnc2c(=O)oc3ccccc3c21 | 48% (inactive)
23 | CC1CC(C)CN(C(=O)Cn2nnc(-c3ccc(Br)cc3)n2)C1 (stereo not drawn) | 2.83% (inactive)
24 | CCOC(=O)Cn1c(C)cc(=O)c2cccc(C)c21 | 16.2% (inactive)

Row | Structure (SMILES) | inhibition
25 | CCOC(=O)Cn1c(=O)cc(C)c2cccc(C)c21 | 57.9% (inactive)
26 | COc1ccc(CC(=O)NCc2nnc(SCC(=O)Nc3ccccc3)n2C)cc1 | 4.29% (inactive)
27 | O=C(NCC(=O)N1CCN(c2ccccc2O)CC1)c1ccccc1 | 7.74% (inactive)
28 | CCCCCCC1CC(CCc2nc(=S)[nH][nH]2)C(=O)O1 (stereo not drawn) | -0.55% (inactive)
29 | COC(=O)c1cc(C(=O)NCC2CCCCC2)cc([N+](=O)[O-])c1 | -5.46% (inactive)
30 | O=C(NCC1CCCCC1)c1cccc([N+](=O)[O-])c1 | 4.44% (inactive)
31 | CCOC(=O)C1(CC2CC2)CCN(Cc2cc(Cl)c(O)c(OC)c2)CC1 | -1.14% (inactive)
32 | CCCCn1c(=O)c(C(=O)NCc2ccc(Cl)cc2)c(O)c2ccccc21 | 13% (inactive)
33 | O=[N+]([O-])c1cc(C(F)(F)F)cc([N+](=O)[O-])c1N1CCCNCC1 | -2.74% (inactive)
34 | COc1ccc(N=Nc2ccc(O)c3ncccc23)cc1 | 64.2% (inactive)
35 | Cc1ccc(N=Nc2ccc(O)c3ncccc23)cc1 | 63.9% (inactive)
36 | COc1ccc(OCCNC(=O)CCCO)cc1 | -4.06% (inactive)
37 | Cc1ccsc1/C=N/NC(=O)c1ccc(Cn2cc(Br)cn2)o1 | -7.92% (inactive)
38 | O=C1Nc2cc(C(=O)NCC3CCCO3)ccc2S/C1=C/c1ccccc1F (stereo not drawn) | 2.49% (inactive)
39 | COc1ccc(-c2csc(/C(C#N)=C\c3ccc(OC)c([N+](=O)[O-])c3)n2)cc1 | 11.1% (inactive)
40 | COc1ccc(-c2csc(/C(C#N)=C\c3cccc([N+](=O)[O-])c3)n2)cc1 | 9.75% (inactive)
41 | Cc1ccc(C#CC[N+]2(C)CCCCC2)cc1 | -6.71% (inactive)
42 | C#CC[N+]1(CC#Cc2ccc(C)cc2)CCCCC1 | 6.8% (inactive)
43 | Cc1ccc(/C=N/Nc2nnc(Cc3ccccc3)c(=O)[nH]2)o1 | 0.24% (inactive)
44 | CCOc1ccc(-c2cc(N)n(S(=O)(=O)c3cccc4nsnc34)n2)cc1 | -2.37% (inactive)
45 | O=C(NCC(c1ccco1)N1CCOCC1)C1CCCCC1 (stereo not drawn) | 1.93% (inactive)
46 | O=C(CSc1ncnc2nc[nH]c12)c1ccc([N+](=O)[O-])cc1 | -8.27% (inactive)
47 | Cn1cnc([N+](=O)[O-])c1Sc1ncnc2nc[nH]c12 | 3.96% (inactive)
48 | COc1ccccc1C(=O)NC(=O)COC(=O)c1nc2nc(C)cc(C)n2n1 | -0.8% (inactive)

Row | Structure (SMILES) | inhibition
49 | CCc1cc2c(=O)c(-c3nc4ccccc4n3C)c(C(C)C)oc2c(CN2CCN(C)CC2)c1O | 3.5% (inactive)
50 | COc1ccc(N2C(=O)C(Cl)=C(Nc3ccccc3OC)C2=O)cc1 | -3.72% (inactive)
51 | CCOc1ccccc1NC1=C(Cl)C(=O)N(c2ccc(OC)cc2)C1=O | -6.27% (inactive)
52 | O=S(=O)(c1ccc2ccccc2c1)N1CCN(CCO)CC1 | 4.19% (inactive)
53 | Cc1ccc(S(=O)(=O)N(CC(=O)c2ccc(Cl)cc2)C(=O)N2CCN(C)CC2)cc1 | -5.16% (inactive)
54 | COc1cccc(CC(NC(C)=O)C(=O)NC2CCN(S(=O)(=O)c3cccc4ccccc34)CC2)c1 (stereo not drawn) | 1.8% (inactive)
55 | COC(=O)c1ccc(NC(=O)CSCc2ccccc2C)cc1 | 21.9% (inactive)
56 | CCOc1ccccc1N1CCN(C(=O)c2cn(CC3CCCCC3)nn2)CC1 | 53.5% (inactive)
57 | Cc1cccc(C)c1OCc1cc(C(=O)N2CCN(c3ccccc3)CC2C)no1 (stereo not drawn) | 61.7% (inactive)
58 | Cc1ccnc(NC(=O)c2ccc(Cl)c(NC(=O)c3ccccc3C)c2)c1 | -1.18% (inactive)
59 | O=C(Nc1ccon1)Nc1cccc(Cl)c1Cl | -8.3% (inactive)
60 | Cc1cc(C(=O)Nc2nc3ccc(S(C)(=O)=O)cc3s2)c(C)o1 | -11.6% (inactive)
61 | Cc1ccc2cc(C(c3nnnn3CC3CCCO3)N3CCc4ccccc4C3)c(=O)[nH]c2c1 (stereo not drawn) | 11.1% (inactive)
62 | NS(=O)(=O)c1ccc(N=Nc2ccc(O)c3ncccc23)cc1 | -1.88% (inactive)
63 | Nc1ccc(N=Nc2ccccc2)c2ccccc12 | -11.4% (inactive)
64 | CCCC(=O)Nc1nnc(S(=O)(=O)N(CC)c2ccc(OC)cc2)s1 | 6.35% (inactive)
65 | O=c1[nH]c2ccccc2nc1Cc1ccc([N+](=O)[O-])cc1 | 1.98% (inactive)
66 | Cc1nn(C(C)C(=O)N2CCCC2)c(=O)c2nn(-c3ccccc3)c(C)c12 (stereo not drawn) | 4.45% (inactive)
67 | O=C([O-])c1cc(-c2ccccc2)cc(-c2ccccc2)[n+]1Cc1ccccc1 | 2.25% (inactive)
68 | Cc1cc(-c2ccccc2)cc(C)[n+]1Cc1ccccc1 | 4.78% (inactive)
69 | Cn1c(=O)cc(SCC(=O)N2CCOCC2)c2ccc(Cl)cc21 | -11.3% (inactive)
70 | Cn1c(=O)cc(SCC(=O)N2CCCC2)c2ccc(Cl)cc21 | 3.77% (inactive)
71 | Cc1cccc(CCNC(=O)c2cc(S(=O)(=O)N3CCCC3)cn2C)c1 | -6.27% (inactive)
72 | Cc1ccc(/C=C/C(=O)OCC(=O)NC(=O)NCc2ccccc2)cc1 | -1.66% (inactive)

Row | Structure (SMILES) | inhibition
73 | CC1(C)CC(=O)C2=C(C1)OC(N)=C([N+](=O)[O-])C2c1cccs1 (stereo not drawn) | 3.64% (inactive)
74 | Cc1ccc(C2C(C#N)=C(N)OC3=C2C(=O)CC(C)(C)C3)s1 (stereo not drawn) | 4.01% (inactive)
75 | COC(C(=O)Nc1cccc(F)c1)c1ccccc1 (stereo not drawn) | 1.2% (inactive)
76 | CCN1CCN(c2ccc(S(=O)(=O)N3CCCCC3)cc2NC(=O)/C=C/c2ccc([N+](=O)[O-])cc2)CC1 | 67.1% (inactive)
77 | COc1ccc(/C=C/C(=O)Nc2cc(S(=O)(=O)N3CCCCC3)ccc2N2CCCCC2)cc1OC | 6.87% (inactive)
78 | CCCCCNC(=O)c1ccc2c(c1)ncn2-c1ccc(OC)cc1 | 13.7% (inactive)
79 | CCOc1ccc([C@@H]2CC=C(C(=O)O)[C@H](c3ccc(Cl)cc3)N2S(=O)(=O)c2ccc(C)cc2)cc1 | -1.26% (inactive)
80 | Cn1cc(CCNC(=O)CC2C(=O)NCCN2Cc2cccc(Oc3ccccc3)c2)cn1 (stereo not drawn) | 2.08% (inactive)
81 | CN(C)CCCNC1=CC(=O)CC(c2ccccc2)C1 (stereo not drawn) | -4.95% (inactive)
82 | CCCCCNC1=CC(=O)CC(c2ccccc2)C1 (stereo not drawn) | -1.58% (inactive)
83 | COc1ncnc2c1cnn2-c1ccccc1 | 7.17% (inactive)
84 | C=CCOn1c(=O)c(-c2ccc(OCC)cc2)[n+]([O-])c2ccccc21 | 6.39% (inactive)
85 | O=C(CCCSc1nc2ccccc2[nH]1)N1CCN(c2ccc([N+](=O)[O-])cc2)CC1 | -13.5% (inactive)
86 | CC(C)CCNC(=O)C1CCCN(S(=O)(=O)c2ccc(-n3cnnn3)cc2)C1 (stereo not drawn) | 1.26% (inactive)
87 | C/C=C/C(=O)OCc1csc(CC(=O)Nc2ccccc2C)n1 | -2.53% (inactive)
88 | CCOC(=O)/C=C/C(=O)OCc1csc(CC(=O)Nc2ccccc2C)n1 | -12.3% (inactive)
89 | Cc1cc(NC(=O)/C(C#N)=C/c2ccc(-c3cccc(C(F)(F)F)c3)o2)n(-c2ccccc2)n1 | 9.74% (inactive)
90 | O=C(NNc1nc2ccccc2s1)Nc1ccc(F)cc1 | 7.66% (inactive)
91 | COc1ccc2nc(NNC(=O)COc3ccccc3)sc2c1 | 6.88% (inactive)
92 | COc1ccc(OCC(=O)NNc2nc3ccccc3s2)cc1 | 70% (inactive)
93 | CC(=O)NNc1nc2ccccc2s1 | -19.1% (inactive)
